In all, about 5,500 compounds went through this assay and about 2,000 (36%) were called active. Not shown: some 18% with an inconclusive outcome. Rule as the data show it: active = normalized growth mostly below about 0.91 (no sharp cut-off); inconclusive = no clear call, values can overlap the other calls; inactive = mostly above about 0.92. Some of the results follow.
Test: chemical genetic growth profiling, strain panel (AID 1159580);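 also: tested at 20 µM; growth read once vehicle control cultures reached saturation at 30 °C; 1 = growth at the plate median or of vehicle wells; lower values mean less growth of the strain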
Conditions: growth OD

Measured: normalized growth

NCCCC[C@H](N[C@@H](CCc1ccccc1)C(=O)O)C(=O)N1CCC[C@H]1C(=O)O
inactive: S. cerevisiae deletion strains, locus YKL009W, strain mrt4, active compounds read low 0.973 | S. cerevisiae deletion strains, locus YKL068W, active compounds read low 0.99 | S. cerevisiae deletion strains, locus YKL085W, strain MDH1 (second series), active compounds read low 0.993 | S. cerevisiae deletion strains, locus YKL085W, strain MDH1, active compounds read low 0.993 | S. cerevisiae deletion strains, locus YKL160W, strain elf1, active compounds read low 0.999 | S. cerevisiae deletion strains, locus YKL190W, strain CNB1, active compounds read low 0.981 | S. cerevisiae deletion strains, locus YKR001C, strain vps1, active compounds read low 1.01 | S. cerevisiae deletion strains, locus YKR026C, strain gcn3, active compounds read low 1.04 | S. cerevisiae deletion strains, locus YKR091W, strain srl3, active compounds read low 1.01 | S. cerevisiae deletion strains, locus YLL001W, strain dnm1, active compounds read low 1 | S. cerevisiae deletion strains, locus YLL026W, active compounds read low 0.994 | S. cerevisiae deletion strains, locus YLL041C, strain sdh2, active compounds read low 0.97 | S. cerevisiae deletion strains, locus YLR027C, strain aat2, active compounds read low 0.998 | S. cerevisiae deletion strains, locus YLR039C, strain RIC1, active compounds read low 0.985 | S. cerevisiae deletion strains, locus YLR058C, strain SHM2, active compounds read low 0.984 | S. cerevisiae deletion strains, locus YLR102C, strain apc9, active compounds read low 0.996 | S. cerevisiae deletion strains, locus YLR113W, strain HOG1, active compounds read low 1.01 | S. cerevisiae deletion strains, locus YLR221C, strain rsa3, active compounds read low 0.981 | S. cerevisiae deletion strains, locus YLR258W, strain gsy2, active compounds read low 1.01 | S. cerevisiae deletion strains, locus YLR262C, strain YPT6 (second series), active compounds read low 1.01 | S. cerevisiae deletion strains, locus YLR262C, strain YPT6, active compounds read low 0.94 | S. cerevisiae deletion strains, locus YLR268W, strain sec22, active compounds read low 1 | S. cerevisiae deletion strains, locus YLR320W, strain mms22, active compounds read low 1.03 | S. cerevisiae deletion strains, locus YLR330W, strain CHS5, active compounds read low 0.994 | S. cerevisiae deletion strains, locus YLR342W, strain FKS1 (second series), active compounds read low 1.05 | S. cerevisiae deletion strains, locus YLR342W, strain FKS1, active compounds read low 1 | S. cerevisiae deletion strains, locus YLR357W, strain rsc2, active compounds read low 1.04 | S. cerevisiae deletion strains, locus YLR370C, strain arc18, active compounds read low 0.971 | S. cerevisiae deletion strains, locus YLR371W, strain rom2, active compounds read low 1 | S. cerevisiae deletion strains, locus YLR384C, strain iki3, active compounds read low 0.978 | S. cerevisiae deletion strains, locus YLR418C, strain cdc73, active compounds read low 1 | S. cerevisiae deletion strains, locus YML016C, strain PPZ1, active compounds read low 0.992 | S. cerevisiae deletion strains, locus YML032C, strain rad52, active compounds read low 0.999 | S. cerevisiae deletion strains, locus YML120C, strain ndi1, active compounds read low 0.976 | S. cerevisiae deletion strains, locus YML124C, strain tub3, active compounds read low 0.995 | S. cerevisiae deletion strains, locus YMR058W, strain fet3, active compounds read low 1.02 | S. cerevisiae deletion strains, locus YMR078C, strain ctf18, active compounds read low 0.998 | S. cerevisiae deletion strains, locus YMR125W, strain sto1, active compounds read low 1.04 | S. cerevisiae deletion strains, locus YMR129W, active compounds read low 0.964 | S. cerevisiae deletion strains, locus YMR205C, strain PFK2, active compounds read low 0.984 | S. cerevisiae deletion strains, locus YMR223W, strain ubp8, active compounds read low 0.983 | S. cerevisiae deletion strains, locus YMR231W, strain pep5, active compounds read low 1.02 | S. cerevisiae deletion strains, locus YMR307W, strain GAS1, active compounds read low 1.05 | S. cerevisiae deletion strains, locus YNL067W, strain RPL9B, active compounds read low 0.964 | S. cerevisiae deletion strains, locus YNL071W, strain lat1, active compounds read low 1.02 | S. cerevisiae deletion strains, locus YNL128W, strain TEP1, active compounds read low 0.989 | S. cerevisiae deletion strains, locus YNL153C, strain GIM3, active compounds read low 0.955 | S. cerevisiae deletion strains, locus YNL183C, strain NPR1, active compounds read low 0.96 | S. cerevisiae deletion strains, locus YNL209W, strain ssb2, active compounds read low 1.01 | S. cerevisiae deletion strains, locus YNL233W, strain BNI4, active compounds read low 0.975 | S. cerevisiae deletion strains, locus YNL248C, strain rpa49, active compounds read low 1.01 | S. cerevisiae deletion strains, locus YNL250W, strain rad50, active compounds read low 0.982 | S. cerevisiae deletion strains, locus YNL271C, strain bni1, active compounds read low 0.997 | S. cerevisiae deletion strains, locus YNL298W, strain CLA4, active compounds read low 0.993 | S. cerevisiae deletion strains, locus YNL307C, strain MCK1, active compounds read low 1.01 | S. cerevisiae deletion strains, locus YNL322C, strain KRE1 (second series), active compounds read low 1.02 | S. cerevisiae deletion strains, locus YNL322C, strain KRE1, active compounds read low 0.993 | S. cerevisiae deletion strains, locus YNR049C, strain mso1, active compounds read low 0.964 | S. cerevisiae deletion strains, locus YNR052C, strain pop2, active compounds read low 1.01 | S. cerevisiae deletion strains, locus YOL006C, strain TOP1, active compounds read low 0.922 | S. cerevisiae deletion strains, locus YOL012C, strain htz1 1.17 | S. cerevisiae deletion strains, locus YOL147C, strain pex11, active compounds read low 0.988 | S. cerevisiae deletion strains, locus YOR001W, strain rrp6, active compounds read low 0.967 | S. cerevisiae deletion strains, locus YOR061W, strain CKA2, active compounds read low 0.956 | S. cerevisiae deletion strains, locus YOR069W, strain VPS5, active compounds read low 0.998 | S. cerevisiae deletion strains, locus YOR070C, strain gyp1, active compounds read low 0.941 | S. cerevisiae deletion strains, locus YOR080W, strain dia2, active compounds read low 0.992 | S. cerevisiae deletion strains, locus YOR083W, strain WHI5, active compounds read low 1.01 | S. cerevisiae deletion strains, locus YOR106W, strain vam3, active compounds read low 1 | S. cerevisiae deletion strains, locus YOR136W, strain idh2, active compounds read low 0.994 | S. cerevisiae deletion strains, locus YOR144C, strain elg1, active compounds read low 0.998 | S. cerevisiae deletion strains, locus YOR184W, strain ser1, active compounds read low 1 | S. cerevisiae deletion strains, locus YOR231W, strain MKK1, active compounds read low 1.04 | S. cerevisiae deletion strains, locus YOR265W, strain rbl2, active compounds read low 0.987 | S. cerevisiae deletion strains, locus YOR270C, strain vph1, active compounds read low 1.04 | S. cerevisiae deletion strains, locus YOR290C, strain snf2, active compounds read low 1.02 | S. cerevisiae deletion strains, locus YOR316C, strain cot1, active compounds read low 1 | S. cerevisiae deletion strains, locus YPL051W, strain arl3, active compounds read low 1.01 | S. cerevisiae deletion strains, locus YPL078C, strain atp4, active compounds read low 1.02 | S. cerevisiae deletion strains, locus YPL106C, strain sse1, active compounds read low 0.949 | S. cerevisiae deletion strains, locus YPL240C, strain hsp82, active compounds read low 0.986 | S. cerevisiae deletion strains, locus YPL256C, strain CLN2, active compounds read low 1.02 | S. cerevisiae deletion strains, locus YPR119W, strain clb2, active compounds read low 0.994 | S. cerevisiae deletion strains, locus YPR141C, strain kar3, active compounds read low 0.985 | S. cerevisiae deletion strains, locus YPR163C, strain tif3, active compounds read low 0.988 | S. cerevisiae deletion strains, locus YPR167C, strain met16, active compounds read low 0.999 | S. cerevisiae deletion strains, strain wtn01, active compounds read low 0.998 | S. cerevisiae strains, strain wild type, active compounds read low 0.982
